Test results from the supplement of paper PMC10849652.
About 7,900 targets were measured; listed, in parts, are those with a hit and a random draw of the rest. About 0.6% of all pairs of compound and target were hits. A number with no mark means an inactive call.

How the values were obtained:
Assay in all cases: log2 fold change, soluble protein after heating vs DMSO (PISA); higher = thermal stabilisation; K562 cells, 10 uM, 30 min; active = over 0.2 and 3.5 SD of the protein, either way, in both replicates (recomputed)
[1] = compound: CC[C@@H]1C(=O)N(C)c2cnc(Nc3ccc(C(=O)NC4CCN(C)CC4)cc3OC)nc2N1C1CCCC1
Summary of the method: (§1)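 Quantification of soluble protein used TMTpro 16plex LC-MS/MS, with channel sums equalised. Samples were the supernatant after 21,000xg for 90 min of pooled aliquots from K562 cells (2×10^6 cells/mL) treated with 10 μM compound for 30 min, heated for 3 min over 48°C-58°C, and extracted in PBS with 0.5% NP-40 at 4°C. Values, from duplicates, describe thermal stability against control samples on a log2 fold-change scale.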

volasertib = compound: CC[C@@H]1C(=O)N(C)c2cnc(Nc3ccc(C(=O)N[C@H]4CC[C@H](N5CCN(CC6CC6)CC5)CC4)cc3OC)nc2N1C(C)C [volasertib]
Summary of the method: as §1

[2] = compound: CC[C@H](C)N1C=C(C2=C(C=C(C=C21)C3=CN=C(C=C3)N4CCNCC4)C(=O)NCC5=C(C=C(NC5=O)C)C)C
Summary of the method: as §1

epoxomicin = compound: CC[C@H](C)[C@@H](C(=O)N[C@@H]([C@@H](C)O)C(=O)N[C@@H](CC(C)C)C(=O)[C@]1(CO1)C)NC(=O)[C@H]([C@@H](C)CC)N(C)C(=O)C [epoxomicin]
Summary of the method: as §1

[3] = compound: CCn1c(C(=O)N(C2CC2)C2CC2)cc2c3c(ncn3C)c(Nc3cc(C)n(C)n3)nc21
Summary of the method: as §1

[4] = compound: CCn1cc(-c2ccnc3[nH]c(-c4cccc(CN(C)C)c4)cc23)c(-c2ccc(NC(=O)N(C)C)cc2)n1
Summary of the method: as §1

[5] = compound: CN(C)CC(=O)Nc1ccc2[nH]c(=O)c3ccccc3c2c1
Summary of the method: as §1

rosiglitazone = compound: CN(CCOC1=CC=C(C=C1)C[C@H]2C(=O)NC(=O)S2)C3=CC=CC=N3 (racemic) [rosiglitazone]
Summary of the method: as §1

[6] = compound: CN1C2=C(C3=C1C(=O)N(N=C3)CC4=CC(=CC=C4)N)SC(=C2)S(=O)C
Summary of the method: as §1

[7] = compound: CN1CCC(CNc2ccc3ncc(-c4cccc(OC(F)(F)F)c4)n3n2)CC1
Summary of the method: as §1

saracatinib = compound: CN1CCN(CCOc2cc(OC3CCOCC3)c3c(Nc4c(Cl)ccc5c4OCO5)ncnc3c2)CC1 [saracatinib]
Summary of the method: as §1

sotrastaurin = compound: CN1CCN(c2nc(C3=C(c4c[nH]c5ccccc45)C(=O)NC3=O)c3ccccc3n2)CC1 [sotrastaurin]
Summary of the method: as §1

alvocidib = compound: CN1CC[C@H](c2c(O)cc(O)c3c(=O)cc(-c4ccccc4Cl)oc23)[C@H](O)C1 [alvocidib]
Summary of the method: as §1

Tubastatin A = compound: CN1CCc2c(c3ccccc3n2Cc2ccc(C(=O)NO)cc2)C1 [Tubastatin A]
Summary of the method: as §1

[8] = compound: CNC(=O)C1=CC=CC=C1NC2=NC(=NC=C2Cl)NC3=C(C=C(C=C3)N4CCOCC4)OC
Summary of the method: as §1

defactinib = compound: CNC(=O)c1ccc(Nc2ncc(C(F)(F)F)c(NCc3nccnc3N(C)S(C)(=O)=O)n2)cc1 [defactinib]
Summary of the method: as §1

rucaparib = compound: CNCc1ccc(-c2[nH]c3cc(F)cc4c3c2CCNC4=O)cc1 [rucaparib]
Summary of the method: as §1

[9] = compound: CNc1nc(-c2ccc3c(N)n[nH]c3c2)cc(N2C[C@@H](C(=O)NC3CCCCC3)CC[C@H]2C)n1
Summary of the method: as §1

encorafenib = compound: COC(=O)N[C@@H](C)CNc1nccc(-c2cn(C(C)C)nc2-c2cc(Cl)cc(NS(C)(=O)=O)c2F)n1 [encorafenib]
Summary of the method: as §1

[10] = compound: COC(=O)[C@H](CCSC)NC(=O)C1=C(C=C(C=C1)NC[C@H](CS)N)C2=CC=CC=C2
Summary of the method: as §1

UniProt Q9H0B6, sequence (Q9H0B6 whole entry, looked up): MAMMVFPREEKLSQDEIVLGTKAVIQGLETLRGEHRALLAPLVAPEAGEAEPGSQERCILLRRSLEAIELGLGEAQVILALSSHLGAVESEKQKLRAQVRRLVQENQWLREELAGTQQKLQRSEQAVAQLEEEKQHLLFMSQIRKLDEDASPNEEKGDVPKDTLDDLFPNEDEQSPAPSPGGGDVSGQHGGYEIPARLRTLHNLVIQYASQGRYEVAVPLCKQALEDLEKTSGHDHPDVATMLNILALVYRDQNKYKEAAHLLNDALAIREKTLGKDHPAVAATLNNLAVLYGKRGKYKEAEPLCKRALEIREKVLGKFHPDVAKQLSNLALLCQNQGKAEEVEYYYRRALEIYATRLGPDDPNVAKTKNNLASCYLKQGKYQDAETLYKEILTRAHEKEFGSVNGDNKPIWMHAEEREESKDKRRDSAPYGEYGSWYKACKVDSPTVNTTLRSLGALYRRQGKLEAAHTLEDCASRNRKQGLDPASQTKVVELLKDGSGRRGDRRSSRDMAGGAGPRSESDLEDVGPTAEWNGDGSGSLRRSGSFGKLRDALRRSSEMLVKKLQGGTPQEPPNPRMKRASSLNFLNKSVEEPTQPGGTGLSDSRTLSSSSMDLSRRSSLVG
UniProt P43362, sequence (P43362 whole entry, looked up): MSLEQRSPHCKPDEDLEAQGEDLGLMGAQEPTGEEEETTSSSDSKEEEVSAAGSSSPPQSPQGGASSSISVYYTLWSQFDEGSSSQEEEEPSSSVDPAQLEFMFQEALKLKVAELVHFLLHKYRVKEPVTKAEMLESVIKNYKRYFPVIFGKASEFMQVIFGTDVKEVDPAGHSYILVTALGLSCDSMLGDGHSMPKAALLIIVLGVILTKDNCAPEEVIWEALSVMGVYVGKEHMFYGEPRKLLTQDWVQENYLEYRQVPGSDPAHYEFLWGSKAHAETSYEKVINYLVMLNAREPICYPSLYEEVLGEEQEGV
UniProt Q9Y2U8, sequence (Q9Y2U8 whole entry, looked up): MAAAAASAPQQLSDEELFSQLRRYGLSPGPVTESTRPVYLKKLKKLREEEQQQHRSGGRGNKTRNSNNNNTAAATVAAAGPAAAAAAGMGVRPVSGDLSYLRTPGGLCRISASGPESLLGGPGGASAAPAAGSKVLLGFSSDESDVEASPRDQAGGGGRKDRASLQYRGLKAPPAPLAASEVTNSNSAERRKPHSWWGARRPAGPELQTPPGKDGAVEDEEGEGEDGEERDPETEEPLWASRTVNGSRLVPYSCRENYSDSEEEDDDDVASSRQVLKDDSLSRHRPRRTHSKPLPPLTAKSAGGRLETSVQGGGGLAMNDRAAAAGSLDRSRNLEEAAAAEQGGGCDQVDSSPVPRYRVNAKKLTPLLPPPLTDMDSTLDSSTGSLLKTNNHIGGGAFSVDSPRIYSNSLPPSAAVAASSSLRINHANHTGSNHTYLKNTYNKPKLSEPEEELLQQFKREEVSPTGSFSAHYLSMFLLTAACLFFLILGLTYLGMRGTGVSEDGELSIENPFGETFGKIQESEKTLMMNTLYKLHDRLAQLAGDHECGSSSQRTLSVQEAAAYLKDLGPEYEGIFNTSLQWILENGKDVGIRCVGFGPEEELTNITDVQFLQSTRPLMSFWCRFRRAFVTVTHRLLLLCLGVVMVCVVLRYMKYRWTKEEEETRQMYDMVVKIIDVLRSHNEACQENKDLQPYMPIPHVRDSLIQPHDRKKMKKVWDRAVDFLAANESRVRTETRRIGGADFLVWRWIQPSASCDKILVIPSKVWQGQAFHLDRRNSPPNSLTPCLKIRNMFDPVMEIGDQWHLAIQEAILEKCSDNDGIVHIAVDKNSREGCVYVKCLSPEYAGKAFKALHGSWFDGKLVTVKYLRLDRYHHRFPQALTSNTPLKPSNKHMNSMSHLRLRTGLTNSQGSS
UniProt Q96EK5, sequence (Q96EK5 whole entry, looked up): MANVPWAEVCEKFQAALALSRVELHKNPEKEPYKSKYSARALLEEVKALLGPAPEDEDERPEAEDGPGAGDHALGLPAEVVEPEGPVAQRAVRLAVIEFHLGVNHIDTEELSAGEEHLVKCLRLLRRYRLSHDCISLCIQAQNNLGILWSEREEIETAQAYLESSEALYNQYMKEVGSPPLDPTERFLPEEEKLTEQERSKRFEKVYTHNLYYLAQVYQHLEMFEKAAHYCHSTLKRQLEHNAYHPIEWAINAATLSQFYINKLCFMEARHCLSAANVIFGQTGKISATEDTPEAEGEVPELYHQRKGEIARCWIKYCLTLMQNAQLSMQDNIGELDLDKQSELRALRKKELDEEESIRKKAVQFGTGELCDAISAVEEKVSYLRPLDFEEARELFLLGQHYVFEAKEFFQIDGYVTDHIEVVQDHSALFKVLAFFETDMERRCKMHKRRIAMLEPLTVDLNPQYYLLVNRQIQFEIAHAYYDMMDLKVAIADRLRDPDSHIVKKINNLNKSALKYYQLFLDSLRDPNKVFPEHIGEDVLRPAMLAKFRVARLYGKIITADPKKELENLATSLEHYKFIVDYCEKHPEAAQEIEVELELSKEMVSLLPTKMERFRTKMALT
UniProt Q9NWZ3, sequence (Q9NWZ3 whole entry, looked up): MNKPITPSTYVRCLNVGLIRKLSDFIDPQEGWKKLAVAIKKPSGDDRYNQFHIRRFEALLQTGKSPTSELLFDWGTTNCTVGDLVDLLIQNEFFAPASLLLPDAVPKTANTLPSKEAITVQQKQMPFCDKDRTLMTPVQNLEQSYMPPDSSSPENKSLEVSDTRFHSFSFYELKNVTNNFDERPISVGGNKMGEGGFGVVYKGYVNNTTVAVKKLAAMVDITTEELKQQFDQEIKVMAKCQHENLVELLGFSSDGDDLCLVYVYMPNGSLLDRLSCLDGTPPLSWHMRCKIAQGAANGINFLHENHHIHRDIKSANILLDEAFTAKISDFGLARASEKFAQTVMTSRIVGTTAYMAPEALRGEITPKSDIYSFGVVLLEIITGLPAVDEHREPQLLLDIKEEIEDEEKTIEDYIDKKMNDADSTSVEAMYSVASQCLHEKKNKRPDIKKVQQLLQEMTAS
UniProt Q14739, sequence (Q14739 whole entry, looked up): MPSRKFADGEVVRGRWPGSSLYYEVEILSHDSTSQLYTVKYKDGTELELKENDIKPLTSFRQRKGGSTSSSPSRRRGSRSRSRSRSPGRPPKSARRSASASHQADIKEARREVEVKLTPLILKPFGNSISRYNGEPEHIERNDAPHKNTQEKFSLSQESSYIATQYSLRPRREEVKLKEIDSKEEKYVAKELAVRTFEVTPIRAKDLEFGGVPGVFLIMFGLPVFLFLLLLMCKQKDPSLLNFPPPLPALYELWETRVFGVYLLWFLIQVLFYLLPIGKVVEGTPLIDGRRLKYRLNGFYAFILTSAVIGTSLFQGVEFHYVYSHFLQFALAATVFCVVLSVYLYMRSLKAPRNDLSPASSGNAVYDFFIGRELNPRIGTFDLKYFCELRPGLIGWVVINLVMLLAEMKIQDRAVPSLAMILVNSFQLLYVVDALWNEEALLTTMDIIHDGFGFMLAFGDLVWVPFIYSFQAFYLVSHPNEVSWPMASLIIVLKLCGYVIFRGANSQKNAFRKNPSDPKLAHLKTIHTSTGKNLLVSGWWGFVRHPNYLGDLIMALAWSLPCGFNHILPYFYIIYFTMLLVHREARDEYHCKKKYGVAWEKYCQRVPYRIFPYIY
UniProt Q07820, sequence (Q07820 whole entry, looked up): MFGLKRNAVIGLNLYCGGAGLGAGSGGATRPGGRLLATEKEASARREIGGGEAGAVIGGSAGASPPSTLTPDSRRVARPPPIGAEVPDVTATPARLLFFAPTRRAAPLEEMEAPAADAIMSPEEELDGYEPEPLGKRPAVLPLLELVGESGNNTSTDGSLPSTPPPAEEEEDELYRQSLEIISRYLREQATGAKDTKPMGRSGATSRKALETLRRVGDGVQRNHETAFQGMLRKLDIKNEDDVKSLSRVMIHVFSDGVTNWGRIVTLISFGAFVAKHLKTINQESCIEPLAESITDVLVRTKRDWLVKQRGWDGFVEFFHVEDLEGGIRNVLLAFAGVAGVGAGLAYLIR
UniProt P23276, sequence (P23276 whole entry, looked up): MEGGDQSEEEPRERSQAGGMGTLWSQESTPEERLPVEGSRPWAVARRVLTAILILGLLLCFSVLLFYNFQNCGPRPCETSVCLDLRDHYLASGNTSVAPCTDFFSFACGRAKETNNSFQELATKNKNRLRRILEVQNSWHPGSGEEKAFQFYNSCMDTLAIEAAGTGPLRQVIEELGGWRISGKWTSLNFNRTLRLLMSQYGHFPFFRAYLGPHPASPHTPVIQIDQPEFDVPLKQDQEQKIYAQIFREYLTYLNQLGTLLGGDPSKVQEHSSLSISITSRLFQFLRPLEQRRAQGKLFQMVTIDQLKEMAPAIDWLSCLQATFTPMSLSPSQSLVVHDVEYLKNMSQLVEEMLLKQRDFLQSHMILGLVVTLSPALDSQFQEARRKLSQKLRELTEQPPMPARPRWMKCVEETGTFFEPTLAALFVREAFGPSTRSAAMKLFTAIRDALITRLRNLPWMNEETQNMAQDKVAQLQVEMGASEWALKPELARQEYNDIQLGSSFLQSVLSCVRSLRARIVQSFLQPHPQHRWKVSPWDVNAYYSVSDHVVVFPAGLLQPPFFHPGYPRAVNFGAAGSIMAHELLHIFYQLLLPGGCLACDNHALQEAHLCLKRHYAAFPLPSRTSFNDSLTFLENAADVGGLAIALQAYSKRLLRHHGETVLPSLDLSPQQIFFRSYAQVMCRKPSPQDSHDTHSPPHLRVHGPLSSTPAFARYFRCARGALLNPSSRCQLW
UniProt Q12905, sequence (Q12905 whole entry, looked up): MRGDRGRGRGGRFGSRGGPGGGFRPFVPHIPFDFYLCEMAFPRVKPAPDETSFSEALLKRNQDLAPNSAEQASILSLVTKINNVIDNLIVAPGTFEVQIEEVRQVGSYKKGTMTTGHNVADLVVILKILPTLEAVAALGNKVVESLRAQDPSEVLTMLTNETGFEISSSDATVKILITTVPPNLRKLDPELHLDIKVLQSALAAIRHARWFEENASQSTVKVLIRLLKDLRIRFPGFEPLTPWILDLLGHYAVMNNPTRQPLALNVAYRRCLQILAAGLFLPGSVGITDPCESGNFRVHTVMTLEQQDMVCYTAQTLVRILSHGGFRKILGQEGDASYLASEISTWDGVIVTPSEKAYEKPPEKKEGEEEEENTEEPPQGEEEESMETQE

Row | Target | log2 fold change [1] | log2 fold change (volasertib) | log2 fold change [2] | log2 fold change (epoxomicin) | log2 fold change [3] | log2 fold change [4] | log2 fold change [5] | log2 fold change (rosiglitazone) | log2 fold change [6] | log2 fold change [7] | log2 fold change (saracatinib) | log2 fold change (sotrastaurin) | log2 fold change (alvocidib) | log2 fold change (Tubastatin A) | log2 fold change [8] | log2 fold change (defactinib) | log2 fold change (rucaparib) | log2 fold change [9] | log2 fold change (encorafenib) | log2 fold change [10]
1 | KLC2 (UniProt Q9H0B6) | -0.03 | -0.059 | 0.038 | 0.015 | -0.046 | 0.02 | -0.003 | 0.057 | -0.013 | -0.131 | -0.107 | -0.032 | -0.095 | 0.086 | -0.017 | -0.13 | 0.001 | 0.051 | 0.036 | -0.051
2 | KPNA4 (UniProt O00629) | -0.008 | -0.251 | 0.033 | -0.008 | 0.038 | 0.029 | 0 | 0.01 | -0.066 | -0.052 | 0.013 | 0.032 | -0.085 | -0.017 | -0.052 | -0.095 | -0.117 | 0 | 0.016 | 0.015
3 | KDM1A isoform 2 (UniProt O60341) | 0.135 | -0.028 | 0.06 | 0.101 | -0.053 | -0.111 | 0.006 | 0.099 | -0.001 | -0.091 | -0.061 | -0.139 | -0.108 | 0.127 | -0.032 | -0.065 | 0.14 | 0.021 | 0.052 | -0.032
4 | KCTD2 (UniProt Q14681) | 0.003 | 0.029 | -0.033 | -0.052 | 0.007 | -0.024 | -0.068 | -0.024 | 0.049 | -0.623 | -0.276 | 0.226 | 0.188 | 0.015 | -0.076 | 0.038 | 0.066 | -0.243 | -0.128 | 0.082
5 | LBR (UniProt Q14739) | -0.036 | 0.552 (active) | 0.051 | 0.022 | -0.012 | -0.071 | 0.056 | 0.086 | -0.026 | 0.099 | 0.008 | 0.036 | -0.032 | -0.008 | -0.02 | -0.022 | 0.164 | 0.116 | 0.058 | -0.089
6 | LEMD3 (UniProt Q9Y2U8) | -0.096 | -0.324 (active) | -0.063 | 0.095 | -0.076 | 0.003 | 0.123 | -0.03 | -0.016 | -0.081 | -0.014 | 0.013 | -0.057 | 0.062 | 0.068 | -0.111 | 0.027 | 0.039 | 0.026 | -0.075
7 | IRAK4 (UniProt Q9NWZ3) | -0.138 | -0.299 | 0.048 | 0.038 | -0.092 | -0.033 | 0.061 | 0.042 | 0.029 | 0.013 | -0.026 | -0.061 | -0.106 | 0.006 | 0.162 | -0.022 | 0.076 | 0.01 | 0.006 | -0.071
8 | KIFBP (UniProt Q96EK5) | -0.007 | -0.333 (active) | 0.11 | -0.035 | -0.036 | 0.017 | 0.038 | 0.11 | 0.095 | -0.046 | -0.039 | 0.029 | -0.021 | -0.01 | 0.02 | -0.092 | 0.045 | -0.019 | 0.049 | -0.134
9 | MICOS13 (UniProt Q5XKP0) | -0.132 | -0.181 | 0.025 | 0.023 | -0.023 | -0.043 | 0.026 | 0.011 | -0.044 | -0.579 (active) | 0.039 | 0.01 | -0.001 | 0 | 0.005 | -0.07 | -0.041 | -0.017 | -0.028 | -0.005
10 | KEL (UniProt P23276) | 0.195 | -0.085 | -0.085 | 0.063 | 0.033 | -0.013 | -0.007 | 0.024 | 0.018 | 0.088 | 0.09 | -0.009 | -0.044 | 0.004 | -0.091 | -0.038 | 0.006 | -0.026 | -0.061 | 0.03
11 | KHDRBS1 (UniProt Q07666) | 0.148 | 0.106 | 0.074 | -0.029 | 0.016 | -0.096 | -0.007 | -0.028 | -0.04 | 0.116 | 0.025 | 0.018 | 0.027 | -0.006 | 0 | 0.042 | 0.248 (active) | -0.009 | -0.009 | -0.05
12 | MAGEA9 (UniProt P43362) | -0.11 | -0.39 (active) | -0.057 | -0.044 | -0.05 | -0.088 | 0.044 | 0.038 | -0.084 | -0.116 | 0.041 | -0.037 | -0.346 | -0.038 | -0.001 | -0.175 | -0.153 | 0.015 | 0.039 | -0.082
13 | ILF2 (UniProt Q12905) | 0.277 | 0.281 | 0.029 | -0.186 | -0.018 | 0.2 | -0.053 | -0.099 | 0.16 | 0.352 | 0.039 | 0.041 | 0.325 | -0.058 | 0.015 | 0.491 (active) | 0.19 | 0.04 | 0.028 | 0.012
14 | LIMD1 (UniProt Q9UGP4) | -0.055 | -0.245 (active) | 0.042 | -0.018 | 0.026 | 0.002 | 0.015 | 0.064 | -0.028 | -0.043 | 0.074 | -0.011 | -0.03 | -0.034 | -0.029 | -0.03 | -0.008 | -0.01 | 0.004 | 0.004
15 | LMBRD1 (UniProt Q9NUN5) | -0.073 | 0.032 | 0.015 | 0.065 | -0.01 | -0.015 | 0.015 | -0.016 | 0.133 | -0.351 | 0.154 | 0.023 | 0.042 | 0.098 | 0.052 | 0.047 | -0.023 | -0.173 | 0.053 | -0.057
16 | MCL1 (UniProt Q07820) | -0.03 | -0.038 | -0.033 | 0.308 | 0.213 | -0.032 | 0.052 | 0.019 | -0.035 | -0.209 | 0.011 | -0.114 | -0.056 | 0.268 | -0.022 | -0.015 | 0.029 | -0.063 | 0.004 | 0.047
